# Measured values: the supplement of paper PMC6897291
# Experiments:
# U-2932 [1] = assay: growth inhibition by drug alone (1 - RLU/untreated control) (fraction); higher = stronger inhibition; conditions: 177Lu-lilotomab satetraxetan 0 ug/ml
# Procedure, shortened: (§1)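 Compound doses on the pre-printed Selleck Cambridge Cancer Compound library plates were 10/100 nM for RIVA cells and 10/1,000 nM for U-2932 cells, seeded at 3,000 cells/well. Before seeding, cells were washed after 18 h with or without a radiolabelled anti-CD37 antibody conjugate (~600 MBq/mg; 0.5 µg/ml RIVA, 1 µg/ml U-2932). Growth inhibition was derived from RealTime-Glo luminescence relative to untreated no-drug control wells. Readings were taken daily starting on day 3, each after 1 h at 37°C, and each well's RLU was divided by the mean of 48 such wells per plate and subtracted from 1.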
# RIVA [2] = assay: as above; conditions: 177Lu-lilotomab satetraxetan 0 ug/ml
# Procedure, shortened: as §1
# U-2932 [3] = assay: growth inhibition by drug plus 177Lu-lilotomab satetraxetan (1 - RLU/untreated control) (fraction); higher = stronger inhibition; conditions: 177Lu-lilotomab satetraxetan 1 ug/ml
# Procedure, shortened: as §1
# RIVA [4] = assay: as above; conditions: 177Lu-lilotomab satetraxetan 0.5 ug/ml
# Procedure, shortened: as §1
SMILES,"growth inhibition by drug alone (U-2932 [1]; 10 nM, time (day): 3)","growth inhibition by drug alone (U-2932 [1]; 10 nM, time (day): 4)","growth inhibition by drug alone (U-2932 [1]; 10 nM, time (day): 5)","growth inhibition by drug alone (U-2932 [1]; 10 nM, time (day): 6)","growth inhibition by drug alone (U-2932 [1]; 1000 nM, time (day): 3)","growth inhibition by drug alone (U-2932 [1]; 1000 nM, time (day): 4)","growth inhibition by drug alone (U-2932 [1]; 1000 nM, time (day): 5)","growth inhibition by drug alone (U-2932 [1]; 1000 nM, time (day): 6)","growth inhibition by drug alone (RIVA [2]; 10 nM, time (day): 3)","growth inhibition by drug alone (RIVA [2]; 10 nM, time (day): 4)","growth inhibition by drug alone (RIVA [2]; 10 nM, time (day): 5)","growth inhibition by drug alone (RIVA [2]; 10 nM, time (day): 6)","growth inhibition by drug alone (RIVA [2]; 100 nM, time (day): 3)","growth inhibition by drug alone (RIVA [2]; 100 nM, time (day): 4)","growth inhibition by drug alone (RIVA [2]; 100 nM, time (day): 5)","growth inhibition by drug alone (RIVA [2]; 100 nM, time (day): 6)","growth inhibition by drug plus 177Lu-lilotomab satetraxetan (U-2932 [3]; 10 nM, time (day): 3)","growth inhibition by drug plus 177Lu-lilotomab satetraxetan (U-2932 [3]; 10 nM, time (day): 4)","growth inhibition by drug plus 177Lu-lilotomab satetraxetan (U-2932 [3]; 10 nM, time (day): 5)","growth inhibition by drug plus 177Lu-lilotomab satetraxetan (U-2932 [3]; 10 nM, time (day): 6)","growth inhibition by drug plus 177Lu-lilotomab satetraxetan (U-2932 [3]; 1000 nM, time (day): 3)","growth inhibition by drug plus 177Lu-lilotomab satetraxetan (U-2932 [3]; 1000 nM, time (day): 4)","growth inhibition by drug plus 177Lu-lilotomab satetraxetan (U-2932 [3]; 1000 nM, time (day): 5)","growth inhibition by drug plus 177Lu-lilotomab satetraxetan (U-2932 [3]; 1000 nM, time (day): 6)","growth inhibition by drug plus 177Lu-lilotomab satetraxetan (RIVA [4]; 10 nM, time (day): 3)","growth inhibition by drug plus 177Lu-lilotomab satetraxetan (RIVA [4]; 10 nM, time (day): 4)","growth inhibition by drug plus 177Lu-lilotomab satetraxetan (RIVA [4]; 10 nM, time (day): 5)","growth inhibition by drug plus 177Lu-lilotomab satetraxetan (RIVA [4]; 10 nM, time (day): 6)","growth inhibition by drug plus 177Lu-lilotomab satetraxetan (RIVA [4]; 100 nM, time (day): 3)","growth inhibition by drug plus 177Lu-lilotomab satetraxetan (RIVA [4]; 100 nM, time (day): 4)","growth inhibition by drug plus 177Lu-lilotomab satetraxetan (RIVA [4]; 100 nM, time (day): 5)","growth inhibition by drug plus 177Lu-lilotomab satetraxetan (RIVA [4]; 100 nM, time (day): 6)"
CCn1c(-c2nonc2N)nc2c(C#CC(C)(C)O)ncc(OC[C@H]3CCCNC3)c21,0.0651,0.0169,-0.0977,-0.22,0.654,0.769,0.826,0.861,0.0369,-0.0639,-0.133,-0.326,-0.134,-0.204,-0.217,-0.34,-0.0148,0.000859,-0.00972,0.0167,0.596,0.736,0.792,0.836,0.28,0.464,0.475,0.494,0.315,0.41,0.42,0.413
CO[C@@H](C(=O)N1Cc2[nH]nc(NC(=O)c3ccc(N4CCN(C)CC4)cc3)c2C1)c1ccccc1,0.0385,-0.0423,-0.0829,-0.0542,0.206,0.258,0.259,0.368,-0.0286,-0.0311,-0.0917,-0.234,0.138,0.0638,0.148,0.29,0.00406,0.0748,0.116,0.142,0.398,0.469,0.53,0.634,,,,,,,,
CN(NC(=O)CC(=O)NN(C)C(=S)c1ccccc1)C(=S)c1ccccc1 [Elesclomol],0.796,0.791,0.818,0.825,0.982,0.982,0.983,0.984,0.97,0.964,0.963,0.964,0.976,0.976,0.975,0.974,0.854,0.88,0.914,0.935,0.983,0.982,0.984,0.987,,,,,,,,
CCC(=O)N1CCN(c2ccc(-n3c(=O)ccc4cnc5ccc(-c6cnc7ccccc7c6)cc5c43)cc2C(F)(F)F)CC1 [Torin 1],0.203,0.128,0.0048,-0.022,0.9,0.883,0.866,0.87,0.0288,0.0386,-0.0391,-0.398,0.409,0.37,0.289,0.104,0.168,0.161,0.208,0.242,0.904,0.878,0.875,0.879,0.556,0.599,0.631,0.621,0.595,0.604,0.565,0.531
O=C(O)CCc1ccc(NCc2cccc(Oc3ccccc3)c2)cc1,-0.00379,-0.0257,-0.0189,-0.0582,-0.0179,-0.0506,-0.13,-0.129,-0.138,-0.183,-0.212,-0.37,-0.259,-0.306,-0.351,-0.547,-0.0541,0.038,0.0596,0.0671,-0.0069,0.0299,0.0402,0.126,,,,,,,,
CCc1cc(Nc2nccc(-c3c(-c4ccc(OC)c(C(=O)Nc5c(F)cccc5F)c4)nc4ccccn34)n2)c(OC)cc1N1CCC(N2CCN(S(C)(=O)=O)CC2)CC1,0.0467,-0.0848,-0.0609,-0.106,-0.14,-0.0216,-0.0601,-0.147,0.0601,-0.0266,-0.11,-0.339,0.205,0.0778,0.0473,-0.0711,-0.00397,0.0169,0.0318,0.0887,-0.153,0.0173,0.00224,-0.0976,,,,,,,,
Nc1cc(C(F)(F)F)c(-c2cc(N3CCOCC3)nc(N3CCOCC3)n2)cn1,-0.0505,-0.0268,-0.042,0.0241,0.632,0.62,0.563,0.519,-0.24,-0.261,-0.283,-0.377,-0.244,-0.324,-0.245,-0.359,-0.138,-0.0899,-0.0958,-0.0143,0.508,0.421,0.403,0.455,0.268,0.424,0.461,0.48,0.33,0.394,0.402,0.384
CCc1ccc(CCOc2ccc(CC3SC(=O)NC3=O)cc2)nc1 (stereo not drawn) [Pioglitazone (Actos)],-0.11,-0.125,-0.103,-0.0806,-0.0965,-0.0693,-0.0516,0.0915,-0.15,-0.212,-0.202,-0.191,-0.391,-0.381,-0.369,-0.359,-0.113,-0.0372,0.0193,0.114,-0.102,-0.0405,0.0194,0.192,0.53,0.578,0.604,0.598,0.416,0.476,0.498,0.506
COc1ccc(CNC(=O)Nc2ncc([N+](=O)[O-])s2)cc1,-0.00788,-0.00166,0.0195,0.136,0.0779,0.0745,0.0965,0.0679,-0.12,-0.122,-0.158,-0.156,0.108,0.0378,-0.00577,-0.0255,-0.0555,-0.0169,0.0364,0.187,0.116,0.138,0.159,0.289,,,,,,,,
CCOC(=O)C1=C[C@]2(CC)CCCN3CCc4c(n1c1ccccc41)[C@@H]32 [Vinpocetine (Cavinton)],-0.0944,-0.0619,-0.0289,0.127,0.0303,0.0355,0.0149,0.00297,-0.107,-0.13,-0.129,-0.167,0.0294,-0.03,-0.0621,-0.112,-0.0659,-0.0355,-0.00313,0.159,0.000715,0.0172,0.0304,0.134,0.457,0.533,0.549,0.545,0.362,0.396,0.4,0.377
CNC(=O)c1cc(Oc2ccc(NC(=O)Nc3ccc(Cl)c(C(F)(F)F)c3)c(F)c2)ccn1 [Regorafenib (BAY 73-4506)],0.146,0.0913,0.0627,-0.0165,0.26,0.284,0.302,0.217,0.0302,0.118,0.0999,0.0537,0.189,0.262,0.302,0.293,0.125,0.179,0.283,0.319,0.269,0.291,0.39,0.48,,,,,,,,
O=C(NC1CCNCC1)c1n[nH]cc1NC(=O)c1c(Cl)cccc1Cl,0.0998,0.0607,0.0482,0.00372,0.953,0.964,0.972,0.975,0.0833,0.0499,0.00549,-0.171,-0.131,-0.1,-0.185,-0.425,0.0507,0.0657,0.0758,0.0972,0.947,0.964,0.971,0.977,0.495,0.577,0.593,0.579,0.503,0.57,0.566,0.533
COc1ccccc1OCC(O)CN1CCN(CC(=O)Nc2c(C)cccc2C)CC1 (stereo not drawn) [Ranolazine (Ranexa)],0.0363,0.0222,-0.0749,-0.119,-0.0415,-0.0106,-0.0786,-0.23,0.0348,-0.0338,-0.102,-0.328,-0.11,-0.146,-0.161,-0.223,-0.0197,0.00637,0.00274,0.118,-0.0847,8.82e-05,-0.0142,-0.000571,0.412,0.527,0.544,0.551,0.294,0.438,0.446,0.418
Cc1cc(O)c2c(c1)C(=O)c1cccc(O)c1C2=O [Chrysophanic acid (Chrysophanol)],-0.0586,-0.0671,-0.0488,0.0657,-0.0803,-0.0522,-0.0654,0.0406,-0.266,-0.269,-0.305,-0.322,-0.0635,-0.135,-0.0963,-0.115,-0.0546,-0.0035,0.0467,0.1,-0.0941,-0.0464,-0.00693,0.13,0.425,0.48,0.511,0.511,0.489,0.543,0.559,0.574
CCOC(=O)[C@@H](C)Oc1cccc2c(=O)n(CC(=O)Nc3ccc4c(c3)OCCO4)ccc12,-0.0226,-0.00751,0.0431,0.176,-0.114,-0.0578,-0.0945,-0.15,-0.12,-0.131,-0.182,-0.361,0.0368,-0.0449,-0.0731,-0.142,-0.0102,0.0168,0.0306,0.145,-0.139,-0.0327,-0.0266,-0.0505,0.384,0.517,0.542,0.536,0.305,0.424,0.427,0.414
CC(C)Oc1cc(Nc2nc(N[C@@H](C)c3ccc(F)cn3)ncc2Cl)n[nH]1,0.14,0.0983,-0.0668,-0.0699,0.0367,0.0436,-0.032,-0.0869,0.0887,0.104,0.0671,-0.147,-0.29,-0.178,-0.215,-0.331,0.116,0.157,0.213,0.262,0.11,0.174,0.221,0.323,0.626,0.642,0.679,0.662,0.487,0.557,0.57,0.574
Cc1ccc(F)c(NC(=O)Nc2ccc(-c3cccc4[nH]nc(N)c34)cc2)c1 [Linifanib (ABT-869)],0.0297,0.0175,-0.00657,0.043,0.133,0.146,0.103,0.0811,-0.11,-0.109,-0.157,-0.289,0.0372,0.000859,-0.0495,-0.102,0.0166,0.0206,0.0473,0.197,0.0768,0.108,0.147,0.253,,,,,,,,
